Results on 14 molecules are retold here after PubChem BioAssay (NCI).

“And” between values parts separate entries of the source, which are not always exact repeats. Equal entries are not always repeated. This is part of a sample that, as a whole, favours compounds with a hit. Of some 83,000 tested, about 20% had one in any assay.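 Activity criterion: percent growth below 10, measured after cells in 96-well plates were exposed to a single compound concentration for 48 hours.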 A number with no mark means an inactive call. The source made the active and inactive calls.

This experiment deals with HL-60(TB) leukemia. Kind of experiment: NCI-60 one-dose screen, 48 h (100 = growth as untreated, 0 = no growth, -100 = all killed). The following applies: 10 µM unless noted.
Consider `O=C(/C=C/c1cccc(Cl)c1)OCc1ccc2cc1OCC#C/C=C\C#CCO2`, for which the growth was 81.8%.
The value for `Oc1c(C(c2ccc(F)cc2)N2CCCCC2)ccc2cncnc12` (centres undefined) was -29.3% (active); that for `Cc1cc(O)c(C(C)C)cc1N` was 83.9% and 122%; that for `O=c1[nH]ncc(Br)c1Br` was 65.5%.
The value for `O=C(Nc1nc2ccc(C(=O)N3CCN(c4ccc(Cl)c(Cl)c4)CC3)cc2s1)c1ccc(NCCc2ccccc2)c([N+](=O)[O-])c1` was 101%.
Consider `CCN(CC)CCCC(C)Nc1c2ccc(Cl)cc2nc2ccc(O)cc12` (centres undefined), for which the growth is 45.7%.
The value for `COc1ccc(/C=C/C(=O)Nc2ncnc3nc[nH]c23)cc1` was 78.8%; that for `CC1Cc2ccccc2N1C(=O)c1ccc(C(=O)c2ccccc2)cc1` (centres undefined) was -11.1% (active).
The value for `C=C(C)[C@@H]1CC[C@@]2(C(=O)O)CC[C@]3(C)C(CCC4[C@@]5(C)CCC(OS(=O)(=O)c6ccccc6)C(C)(C)C5CC[C@]43C)C12` (some centres undefined) was 21.4%; that for `N#C/C(=C\c1ccc([N+](=O)[O-])s1)c1nc2cc(Cl)ccc2s1` was 44.8%.
Turning to `COc1cc(-c2cc(=O)oc3cc(O)ccc23)cc(OC)c1OC`, the growth was 86.3%.
The value for `O=C(O)c1ccc(=O)[nH]n1` was 111%; that for `COc1cc(CNC(=O)CCCCC[P+](c2ccccc2)(c2ccccc2)c2ccccc2)c(OC)c2c1OCO2` was -2.75% (active); that for `COc1c(B(O)O)cccc1-c1nc2c(F)cc3n[nH]c(C)c3c2c2c1CCCC2` was 6.65% (active).
